Consider 22 molecules from PubChem BioAssay (NCATS).

“And” between values parts separate entries of the source, which are not always exact repeats. Equal entries are not always repeated. Inconclusive results are not listed. A number with no mark means an inactive call. The source made the active and inactive calls. Unless noted, calls come from the whole dose curve; as a rule, active = well fitted curve in either direction with a large enough effect (not every such curve was filed as active); inconclusive = small, poorly fitted or top-dose-only effect, or another doubt; inactive = flat fitted curve, though single readings scatter.

Experiment [1] in a line: AP1 Signaling Pathway (AID 357).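 Note: ME-180 reporter cells stimulated with EGF at its EC50 level; % is set by controls: 0 for no effect and ±100 for the full control effect.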 Put shortly:
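Read-out was the 460nm/530nm emission ratio (excitation 405nm) after CCF4 loading for 2.5 hours at room temperature. Cells carried an AP-1-driven beta-lactamase reporter, were stimulated with EC50 EGF plus compound for 5 hours, and AC50 values came from titrations.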

The target of experiment [2] is Cytochrome P450 1A2 (Homo sapiens) (UniProt P05177). As to the kind of experiment: p450-cyp1a2 (AID 410; calls by dose curve; note: potency is the fitted concentration of half-maximal effect;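 for activity change, negative = inhibition: -100% = full effect of reference inhibitor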). Put shortly: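 Human CYP1A2 (20nM) demethylated Luciferin-ME at its Km (100uM) in 100mM KPO4. After 10 min compound preincubation, NADPH regeneration ran the reaction 60 min at room temperature. Luciferin was read by luminescence, normalized to 57 uM furafylline.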

Experiment [3] in a line: NFAT Signaling Pathway (AID 444).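 Note: carbachol stimulus at about its EC50 of 1 µM final; % is set by controls: 0 for no effect and ±100 for the full control effect.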 As to conditions: Jurkat NFAT-bla M1, carbachol, beta-lactamase ratio, 5 h. Put shortly:
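Read-out: CCF4 FRET ratio (460 nm/530 nm) after 1 h RT dye loading, used for %activity and AC50 from titration series. Cells: Jurkat NFAT-β-lactamase/M1 line, treated with compound plus 1 uM carbachol for 5 h, 37 °C.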

The nature of experiment [4]: Stat Signaling Pathway (AID 446).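 Note: ME-180 cervical cancer cells given 40 pM IL-6 alongside compound; SIE-controlled beta-lactamase reporter measured as 460/530 nm FRET emission ratio; % is set by controls: 0 for no effect and ±100 for the full control effect.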 Put shortly:
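IL-6/STAT signaling read in ME-180 cells via an SIE beta-lactamase reporter. Stimulus was 40 pM IL-6 (its AC50) for 5 hrs, so both activation and inhibition register.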

Experiment [5] in a line: Cell Viability - BJ (AID 421; calls by dose curve;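 note: potency is the fitted concentration of half-maximal effect; cells exposed to compound for 40 hours at 37 °C before readout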). The note with it: BJ fibroblast viability, qHTS. Put shortly:
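Quantitative HTS: ATP depletion in BJ cells after 40 hr compound exposure in complete culture medium, detected with CellTiter-Glo; AC50 from standard Hill fits.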
For orientation: qHTS replaces the single test concentration by a dilution series.

A short description of experiment [6]: Cell Viability - Jurkat (AID 426;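 active = dose-dependent loss of cell ATP signal giving a full or clear fitted curve, ranked by lower potency value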; note: potency is the fitted concentration of half-maximal effect). The note with it: qHTS. Put shortly: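 Jurkat (clone E6-1, human T-cell leukemia) cells, 5000/well in complete medium, were exposed to compound for 40 hr at 37 °C. Viability was read as intracellular ATP by CellTiter-Glo luminescence; AC50 came from Hill fits of concentration-response data.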
Experiment [7] is described as follows: Cell Viability - Hek293 (AID 427;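 active = compounds whose dose-response curve shows a full or clear partial loss of cell viability, called from curve shape rather than a numeric limit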;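 note: potency is the fitted concentration of half-maximal effect; cells exposed to compound for 40 hours at 37 °C before reading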). The note with it: qHTS. Put shortly: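 AC50 values derive from Hill-modelled concentration-response of ATP-based luminescence, normalized between DMSO-only and 100 uM tamoxifen controls. Cells were exposed in complete culture medium for 40 hr at 37 °C before detection.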
Experiment [8] is described as follows: Cell Viability - HepG2 (AID 433; calls by dose curve;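 note: potency is the fitted concentration of half-maximal effect; potency for ATP loss meaning cytotoxicity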). The note with it: qHTS. Put shortly: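 HepG2 cells, 1500 per well, treated 40 hr at 37 °C in complete medium; viability from intracellular ATP by CellTiter-Glo luminescence. Normalized to DMSO and 100 uM tamoxifen; AC50 from Hill fit of qHTS concentration-response.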
Experiment [9] is described as follows: Cell Viability - MRC5 (AID 434; calls by dose curve;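 note: potency is the fitted concentration of half-maximal effect; potency reflects cytotoxicity seen as loss of intracellular ATP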). The note with it: MRC5 lung fibroblast viability, qHTS. Put shortly:
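qHTS cytotoxicity in human lung fibroblast MRC5 cells; 40 hr treatment, 37 °C; cellular ATP by luciferase luminescence; DMSO = 0%, 100 uM tamoxifen = 100% inhibition; Hill-fit AC50.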

Experiment [10] in a line: Cell Viability - SK-N-SH (AID 435; calls by dose curve;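 note: potency is the fitted concentration of half-maximal effect; compound exposure lasted 40 h at 37 °C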). The note with it: SK-N-SH neuroblastoma cell viability qHTS. Put shortly: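 SK-N-SH neuroblastoma cells (1500/well) treated 40 h at 37 °C in complete medium; viability read as cellular ATP by CellTiter-Glo luminescence. Normalized to DMSO and 100 uM tamoxifen; AC50 from Hill fits of qHTS concentration-response.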

Chain of Cytochrome P450 1A2 (Homo sapiens) (P05177 whole entry, looked up): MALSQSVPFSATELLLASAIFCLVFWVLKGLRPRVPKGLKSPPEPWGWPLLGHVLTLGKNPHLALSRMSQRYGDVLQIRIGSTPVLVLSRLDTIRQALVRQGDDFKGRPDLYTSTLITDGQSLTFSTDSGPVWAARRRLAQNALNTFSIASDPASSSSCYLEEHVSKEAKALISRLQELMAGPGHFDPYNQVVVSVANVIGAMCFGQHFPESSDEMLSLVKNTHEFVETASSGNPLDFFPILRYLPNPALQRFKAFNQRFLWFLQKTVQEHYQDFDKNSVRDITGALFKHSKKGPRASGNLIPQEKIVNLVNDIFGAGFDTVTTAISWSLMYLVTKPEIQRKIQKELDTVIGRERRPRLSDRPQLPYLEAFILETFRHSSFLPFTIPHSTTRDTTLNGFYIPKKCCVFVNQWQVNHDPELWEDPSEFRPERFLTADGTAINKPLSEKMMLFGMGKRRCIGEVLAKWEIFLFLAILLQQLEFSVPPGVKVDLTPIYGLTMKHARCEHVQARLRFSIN

In the case of `COc1ccccc1N1CCN(CCN(C(=O)C2CCCCC2)c2ccccn2)CC1`, the molecule was called inactive in experiment [1] and in experiment [4]. Also, in experiment [2], the Potency entry is “inactive”. The activity change, negative = inhibition in experiment [3] (at 38 µM (top of the series)) was 3.68%.

With `CCC1=C(C)CN(C(=O)NCCc2ccc(S(=O)(=O)NC(=O)NC3CCC(C)CC3)cc2)C1=O` (configuration not stated), the call in experiment [1] and in [4] was inactive. In addition, the Potency entry in experiment [2] was “inactive”. Besides, the activity change, negative = inhibition in [3] (at 17.2 µM (top of the series)) is 4.19%.

For `CC1(C)C(=O)N(CCN2CCC(C(=O)c3ccc(F)cc3)CC2)c2ccccc21`, the outcome in experiment [1] and in experiment [4] was inactive. In addition, in experiment [2], the Potency result was “inactive”. Besides, in experiment [3] (at 38 µM (top of the series)), the activity change, negative = inhibition is -22.8%.

Consider `NNc1nncc2ccccc12`, for which the molecule was classed as inactive in experiment [1] and in experiment [4]. In experiment [2], the Potency is 3.16 µM (active) and 1 µM (active). Also, the results for the activity change, negative = inhibition in experiment [3] (at 17.2 µM (top of the series)) and in experiment [3] (at 38 µM (top of the series)) were -29.1% and 8.48%, respectively.

Take `CCOc1cc(CC(=O)N[C@@H](CC(C)C)c2ccccc2N2CCCCC2)ccc1C(=O)O`: the call in experiment [1] and in experiment [4] was inactive. Moreover, the Potency entry in experiment [2] is “inactive”. Further, in experiment [3] (at 17.2 µM (top of the series)), the activity change, negative = inhibition is -1.28%.

`Cc1cccc(C#Cc2ccccc2)n1`: the molecule was called inactive in experiment [1] and in experiment [4]. In addition, in experiment [2], the Potency was 631 nM (active) and 158 nM (active). The activity change, negative = inhibition in experiment [3] (at 38 µM (top of the series)) was -6.27%.

With `Cc1cc(=O)oc2cc(O)ccc12`, the outcome in experiment [1] and in experiment [4] was inactive. Further, the Potency in experiment [2] was 3.98 µM (active).

Turning to `O=C(O)c1cc(=O)c2c(OCC(O)COc3cccc4oc(C(=O)O)cc(=O)c34)cccc2o1`, the outcome in experiment [1] and in experiment [4] was inactive. Further, the Potency entry in experiment [2] is “inactive”. For the same molecule, the activity change, negative = inhibition in experiment [3] (at 17.2 µM (top of the series)) is -1.1% and -27.1%.

`NS(=O)(=O)c1cc(C(=O)O)c(NCc2ccco2)cc1Cl`: the call in experiment [1] and in experiment [4] was inactive. In addition, the Potency in [5], in experiment [6], in experiment [7], in experiment [8], in [9] and in experiment [10] was greater than 92 µM each time. Further, the activity change, negative = inhibition in experiment [3] (at 17.2 µM (top of the series)) was -8.48%.

Take `O=C(CCc1ccc(O)cc1)c1c(O)cc(O)cc1O`: the call in experiment [1] was inactive. Moreover, the Potency in experiment [2] is 6.31 µM (active) and 2 µM (active). Besides, the activity change, negative = inhibition in experiment [3] (at 38 µM (top of the series)) was 9.49%.

On to `O=c1cc(N2CCOCC2)oc2c(-c3ccccc3)cccc12`, for which the molecule was classed as inactive in experiment [1] and in [4]. For the same molecule, the Potency in experiment [2] was 1.58 µM (active) and 200 nM (active). In [3] (at 38 µM (top of the series)), the activity change, negative = inhibition is -14.3%.

In the case of `O=C1c2ccccc2-c2n[nH]c3cccc1c23`, the molecule was called inactive in experiment [1]. Further, the Potency in experiment [2] is 126 nM (active) and 15.8 nM (active). In addition, the activity change, negative = inhibition in experiment [3] (at 38 µM (top of the series)) is 6.14%.

For `c1ccc2[nH]c(-c3cscn3)nc2c1`, the molecule was classed as inactive in experiment [1] and in experiment [4]. Besides, the Potency in experiment [2] is 0.126 µM (active); in [5] it was greater than 92 µM; in experiment [7], greater than 92 µM; in experiment [8] it was greater than 92 µM; in experiment [9], greater than 92 µM; in [10] it was greater than 92 µM. The activity change, negative = inhibition in experiment [3] (at 17.2 µM (top of the series)) was -19.5% and -28.1%.

Consider `O=c1c(O)c(-c2ccc(O)cc2O)oc2cc(O)cc(O)c12`, for which, in experiment [1], the outcome was inactive. For the same molecule, the Potency in experiment [2] is 12.6 µM (active). Besides, the activity change, negative = inhibition was 10% in [3] (at 17.2 µM (top of the series)) and 2.93% in [3] (at 38 µM (top of the series)).

In the case of `COc1c2occc2cc2ccc(=O)oc12`, the call in [1] and in experiment [4] was inactive. Further, the Potency in [5], in [6], in [7], in experiment [8], in [9] and in experiment [10] was greater than 92 µM in each case. Moreover, the activity change, negative = inhibition in experiment [3] (at 17.2 µM (top of the series)) was 0.388%.

For `Nc1nc(OCc2ccccc2)c2[nH]cnc2n1`, the molecule was called inactive in experiment [1] and in experiment [4]. The Potency in experiment [2] was 1 µM (active). Besides, in experiment [3] (at 38 µM (top of the series)), the activity change, negative = inhibition is -5.61%.

As to `Cc1cc2cc3c(C)cc(=O)oc3c(C)c2o1`, the call in [1] was inactive. In addition, in experiment [2], the Potency was 1 µM (active).

Regarding `CC1(C)NC(=O)N(c2ccc([N+](=O)[O-])c(C(F)(F)F)c2)C1=O`, the molecule was called inactive in [1] and in experiment [4]. Further, the Potency in experiment [2] was 12.6 µM (active) and 3.16 µM (active) and 2.51 µM (active). Besides, the activity change, negative = inhibition in [3] (at 17.2 µM (top of the series)) was -3.85%; in experiment [3] (at 38 µM (top of the series)), 1.13%.

Take `CCCCc1ccc2nc(NC(=O)OC)[nH]c2c1`: the result in experiment [1] and in experiment [4] was inactive. Also, the Potency in experiment [2] was 0.501 µM (active).

Turning to `CCc1nc(N)nc(N)c1-c1ccc(Cl)cc1`, the molecule was called inactive in [1] and in experiment [4]. Besides, the Potency in [2] was 10 µM (active); in experiment [5] it was greater than 92 µM; in experiment [6] it was 3.02 µM (active); in experiment [7], 1.64 µM (active); in experiment [8] it was 1.05 µM (active); in experiment [9] it was greater than 92 µM. The Potency in experiment [10] is 25.6 µM (active). The activity change, negative = inhibition in experiment [3] (at 17.2 µM (top of the series)) was -6.33% and 6.33%.

`Cc1c(OCC(F)(F)F)ccnc1CS(=O)c1nc2ccccc2[nH]1` (configuration not stated): the molecule was classed as inactive in experiment [1] and in experiment [4]. The Potency in experiment [2] is 31.6 µM (active) and 15.8 µM (active). For the same molecule, the activity change, negative = inhibition was -20.4% and -11.1% in experiment [3] (at 17.2 µM (top of the series)); 0.241% in experiment [3] (at 38 µM (top of the series)).

As to `CCCc1cc(=O)[nH]c(=S)[nH]1`, the call in experiment [1] and in experiment [4] was inactive. The Potency entry in experiment [2] was “inactive”. Also, the Potency in [5], in [6], in experiment [7], in [8], in experiment [9] and in experiment [10] was greater than 92 µM each time. Also, the activity change, negative = inhibition in experiment [3] (at 17.2 µM (top of the series)) was -2.4% and 6.45%.
